Assay results from PubChem BioAssay (Tox21).
Several values for one entry are separate records, joined by “and”; a condition that tells them apart may be missing. Equal entries are not always repeated. Results filed as inconclusive are left out. Where a call stands in place of a potency, no number is given. A structure can be active in one record and inactive in another. Activity calls are given as the source filed them. Unless noted, calls follow the shape of the dose curve; as a rule, active = well fitted curve in the direction sought with a large enough effect in the repeat runs; inconclusive = weak or mixed curves; inactive = no such curve, though single readings can be large; an effect the other way counts as inactive or inconclusive.

Assays:
[1] = qHTS assay to identify small molecule agonists of the androgen receptor (AR) signaling pathway in the presence of an antagonist - cell viability counter screen (AID 1259379); also: nearly all actives have a fitted effect of over 25% in size; also: potency is read from the fitted curve at half-maximal effect
How it was run: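 Fluorescence from CellTiter-Fluor, added after 15 hr and read 1 hr later, gave cell viability. Cells were MDA-kb2 exposed to compounds (15 concentrations) in the presence of 3.0uM nilutamide at 37C, 0% CO2.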

[2] = qHTS assay to identify small molecule agonists of the estrogen receptor beta (ER-beta) signaling pathway - cell viability counter screen (AID 1259380); also: nearly all actives have a fitted effect of over 30% in size; also: potency is read from the fitted curve at half-maximal effect
How it was run: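 Same-well viability counter screen. Cells: ER-beta-UAS-bla HEK293T, plated 6 hr before compound, in 2% charcoal-stripped FBS. Compound exposure 16 hr, 37C; viability by CellTiter-Glo luminescence after 30 min at room temperature.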

[3] = target: Estrogen receptor (Homo sapiens) (UniProt P03372); assay: qHTS assay to identify small molecule agonists of the estrogen receptor alpha (ER-alpha) signaling pathway in the presence of an antagonist (AID 1259383; calls by dose curve; also: top concentration of the series differs between compounds; nearly all actives have a fitted effect of over 15% in size)
How it was run: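 Cells are hormone-deprived for 5 days (charcoal-stripped FBS, no phenol red), plated for 24hr, spiked with 10.0nM ICI-182,780, then dosed at 15 concentrations. After 22hr at 37C, ONE-Glo luminescence reports ERE-luciferase activity.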

[4] = qHTS assay to identify small molecule agonists or antagonists of the thyroid stimulating hormone receptor (TSHR) signaling pathway - wild type cell line counter screen (AID 1259384; calls by dose curve)
How it was run: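 Wild-type Hek293 cells, 800/well, 18 h at 37C, then compound with Ro20-1724 for 30 min RT. cAMP by HTRF (cAMP-d2/anti-cAMP cryptate), 1 h RT, fluorescence read. 15 concentrations, triplicates.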

[5] = target: Thyrotropin receptor (Homo sapiens) (UniProt P16473); assay: qHTS assay to identify small molecule antagonists of the thyroid stimulating hormone receptor (TSHR) signaling pathway (AID 1259385; calls by dose curve; also: nearly all actives have a fitted effect of over 20% in size)
How it was run: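 TSHR-HEK293 cells (800/well) plated 18 h, then compounds with Ro20-1724 and TSH at 1.5 ng/mL final, 30 min at room temperature. cAMP quantified by HTRF (cAMP-d2/anti-cAMP-cryptate, 1 h); 15 concentrations in triplicate.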

[6] = qHTS assay to identify small molecule agonists of the estrogen receptor alpha (ER-alpha) signaling pathway in the presence of an antagonist - cell viability counter screen (AID 1259386);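 also: cells exposed to compounds for 22 h at 37 °C before the viability read; nearly all actives have a fitted effect of over 30% in size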; also: potency is read from the fitted curve at half-maximal effect
How it was run: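 Cells are starved of estrogens for 5 days in charcoal-stripped serum, seeded for 24hr and co-treated with ICI-182,780 (10.0nM final) and test compounds. After 22hr at 37C, viability is read as CellTiter-Fluor fluorescence.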

[7] = target: Progesterone receptor (Homo sapiens) (UniProt P06401); assay: qHTS assay to identify small molecule agonists of the progesterone receptor (PR) signaling pathway (AID 1346784; calls by dose curve; also: nearly all actives have a fitted effect of over 30% in size)
How it was run: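 HEK 293T PR-UAS-bla reporter cells, 2% charcoal-stripped FBS; 6 hr settle at 37C/5% CO2, compound (DMSO) 16 hr, LiveBLAzer B/G FRET substrate 2 hr RT, fluorescence intensity read.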

[8] = target: Progesterone receptor (Homo sapiens) (UniProt P06401); assay: qHTS assay to identify small molecule antagonists of the progesterone receptor (PR) signaling pathway (AID 1346795; active = well fitted inhibition curve with a large enough effect in the signal ratio in the repeat runs, not every such curve was filed as active; the % refers to the signal ratio; also: potency is read from the fitted curve at half-maximal effect)
How it was run: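 Beta-lactamase reporter, HEK293T PR-UAS-bla line; 2% charcoal-stripped FBS; 6 hr pre-incubation, 37C/5% CO2. Compound + R5020 1 nM final, 16 hr. LiveBLAzer B/G FRET substrate, 2 hr RT; fluorescence intensity read.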

[9] = qHTS assay to identify small molecule antagonists of the progesterone receptor (PR) signaling pathway - cell viability counter screen (AID 1346798); also: nearly all actives have a fitted effect of over 50% in size; also: potency is read from the fitted curve at half-maximal effect
How it was run: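 Luminescence readout (CellTiter-Glo, 30 min, RT) of viability in PR-UAS-bla HEK293T cells exposed to compound and R5020 agonist for 16 hr at 37C, 5% CO2; run in the same wells as the beta-lactamase reporter read.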

[10] = qHTS assay to identify small molecule agonists of the progesterone receptor (PR) signaling pathway - cell viability counter screen (AID 1346799; calls by dose curve; also: nearly all actives have a fitted effect of over 45% in size; also: potency is read from the fitted curve at half-maximal effect)
How it was run: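 HEK293T PR-UAS-bla, 3,000 cells/well, 2% charcoal-stripped FBS; 6 h settle, compound 16 h at 37C/5% CO2; LiveBLAzer 2 h RT, then CellTiter-Glo 30 min RT, luminescence read.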

[11] = qHTS assay to identify small molecule antagonists of the TGF-beta/Smad signaling pathway - cell viability counter screen (AID 1346824); also: nearly all actives have a fitted effect of over 50% in size; also: potency is read from the fitted curve at half-maximal effect
How it was run: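 SBE-bla HEK 293T cells, incubated overnight, then compound plus 0.25 ng/mL TGF-beta1 (stock added) for 5 hr at 37 C. Viability was read in the same wells by CellTiter-Glo luminescence after 30 min at room temperature.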

[12] = qHTS assay to identify small molecule agonists of the TGF-beta/Smad signaling pathway - cell viability counter screen (AID 1346829); also: nearly all actives have a fitted effect of over 45% in size; also: potency is read from the fitted curve at half-maximal effect
How it was run: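 In parallel with the Smad reporter read, viability of HEK 293T cells stably carrying SBE-bla is quantified by ATP luminescence following 5 hr compound treatment.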

[13] = qHTS assay to identify small molecule agonists of the TGF-beta/Smad signaling pathway (AID 1346859; active = well fitted activation curve with a large enough effect in the signal ratio in the repeat runs, not every such curve was filed as active; the % refers to the signal ratio; also: series mostly up to about 77 µM)
How it was run: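 Read-out: fluorescence at 460 and 530 nm (405 nm excitation) after a 2 hr room-temperature incubation with beta-lactamase FRET substrate. SBE-bla HEK 293T cells had been treated with test compounds for 5 hr at 37 C.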

[14] = target: Thyrotropin-releasing hormone receptor (Homo sapiens) (UniProt P34981); assay: qHTS assay to identify small molecule antagonists of the thyrotropin-releasing hormone receptor (TRHR) signaling pathway (AID 1346877; active = well fitted inhibition curve with a large enough effect in the repeat runs, not every such curve was filed as active; also: series mostly up to about 51 µM)
How it was run: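 Cells (TRHR-HEK293) are plated and kept 18 h at 37 °C/5% CO2. A calcium-sensitive dye is added for 2 h, compound follows for 5 min at room temperature, and TRH is then given at 1 nM final.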

[15] = target: Thyrotropin-releasing hormone receptor (Homo sapiens) (UniProt P34981); assay: qHTS assay to identify small molecule agonists of the thyrotropin-releasing hormone receptor (TRHR) signaling pathway (AID 1346891; calls by dose curve;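 also: HEK293 cells expressing TRHR with calcium dye readout; series mostly up to about 58 µM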)
How it was run: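 HEK293/TRHR cells, 1500 per well, 18 h 37 °C; Ca dye 2 h 37 °C; pin-tool compound addition (agonist mode); kinetic fluorescence 3 min, 1 s reads; 15 concentrations, triplicate.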

[16] = Human pregnane X receptor (PXR) small molecule agonists, qHTS cell viability counter screen (AID 1346977); also: nearly all actives have a fitted effect of over 50% in size; also: potency is read from the fitted curve at half-maximal effect
How it was run: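 Fluorescence read-out (CellTiter-Fluor) of viability in PXR-Luc HepG2 cells, multiplexed with the luciferase agonist read. Compounds in DMSO added after 5hr plating; 24hr total exposure at 37C, 5% CO2.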

[17] = target: Androgen receptor (Homo sapiens) (UniProt P10275); assay: qHTS assay to identify small molecule agonists of the androgen receptor (AR) signaling pathway in the presence of an antagonist (AID 1259381; calls by dose curve; also: nearly all actives have a fitted effect of over 15% in size)
How it was run: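 Cells are MDA-kb2 (human breast carcinoma, MMTV-luc, AR/GR responsive). Nilutamide is present at 3.0uM final throughout; compounds are added at 15 concentrations and incubated 16hr at 37C before ONE-Glo luminescence detection.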

[18] = qHTS assay to identify small molecule antagonists of the estrogen receptor beta (ER-beta) signaling pathway - cell viability counter screen (AID 1259382); also: series mostly up to about 92 µM; nearly all actives have a fitted effect of over 55% in size
How it was run: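 Following a 6 hr plating period, HEK293T cells carrying a UAS-driven beta-lactamase reporter under ER-beta control received compounds and 1nM E2 (final). After 16 hr at 37C and 2 hr substrate loading, CellTiter-Glo luminescence indicated viability.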

[19] = target: Estrogen receptor beta (Homo sapiens) (UniProt Q92731); assay: qHTS assay to identify small molecule antagonists of the estrogen receptor beta (ER-beta) signaling pathway (AID 1259378; active = well fitted inhibition curve with a large enough effect in the signal ratio in the repeat runs, not every such curve was filed as active; the % refers to the signal ratio)
How it was run: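 ER-beta-UAS-bla HEK293T cells in 2% charcoal-stripped FBS medium treated with compound plus 1nM final 17-beta-estradiol for 16 hr at 37C. Beta-lactamase reporter read by FRET substrate fluorescence after 2 hours at room temperature.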

Chain of Androgen receptor (Homo sapiens) (P10275 whole entry, looked up): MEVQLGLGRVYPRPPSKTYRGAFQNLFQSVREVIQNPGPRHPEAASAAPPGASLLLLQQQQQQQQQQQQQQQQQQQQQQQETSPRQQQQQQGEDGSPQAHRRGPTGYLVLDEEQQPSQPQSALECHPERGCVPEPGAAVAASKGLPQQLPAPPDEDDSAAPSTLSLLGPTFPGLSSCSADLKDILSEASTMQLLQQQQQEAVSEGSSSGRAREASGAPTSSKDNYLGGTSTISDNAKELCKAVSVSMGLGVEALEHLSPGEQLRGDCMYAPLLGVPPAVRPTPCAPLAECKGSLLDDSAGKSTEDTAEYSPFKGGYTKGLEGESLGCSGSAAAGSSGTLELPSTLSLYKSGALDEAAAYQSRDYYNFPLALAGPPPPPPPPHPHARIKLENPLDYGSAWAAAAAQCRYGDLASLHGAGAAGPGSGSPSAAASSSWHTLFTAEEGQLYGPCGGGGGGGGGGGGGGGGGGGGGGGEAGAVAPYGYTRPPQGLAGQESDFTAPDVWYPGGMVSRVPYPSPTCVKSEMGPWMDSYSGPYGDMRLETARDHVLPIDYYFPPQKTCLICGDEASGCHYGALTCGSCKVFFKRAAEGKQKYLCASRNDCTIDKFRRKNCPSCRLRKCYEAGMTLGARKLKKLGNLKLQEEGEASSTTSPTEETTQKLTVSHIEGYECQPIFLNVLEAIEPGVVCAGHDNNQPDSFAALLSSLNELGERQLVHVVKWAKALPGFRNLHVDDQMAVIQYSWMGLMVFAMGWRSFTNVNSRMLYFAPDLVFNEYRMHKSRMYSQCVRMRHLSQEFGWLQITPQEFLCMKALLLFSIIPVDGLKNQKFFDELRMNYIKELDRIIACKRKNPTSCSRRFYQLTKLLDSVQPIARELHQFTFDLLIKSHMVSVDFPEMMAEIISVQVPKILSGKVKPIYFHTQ
Chain of Estrogen receptor (Homo sapiens) (P03372 whole entry, looked up): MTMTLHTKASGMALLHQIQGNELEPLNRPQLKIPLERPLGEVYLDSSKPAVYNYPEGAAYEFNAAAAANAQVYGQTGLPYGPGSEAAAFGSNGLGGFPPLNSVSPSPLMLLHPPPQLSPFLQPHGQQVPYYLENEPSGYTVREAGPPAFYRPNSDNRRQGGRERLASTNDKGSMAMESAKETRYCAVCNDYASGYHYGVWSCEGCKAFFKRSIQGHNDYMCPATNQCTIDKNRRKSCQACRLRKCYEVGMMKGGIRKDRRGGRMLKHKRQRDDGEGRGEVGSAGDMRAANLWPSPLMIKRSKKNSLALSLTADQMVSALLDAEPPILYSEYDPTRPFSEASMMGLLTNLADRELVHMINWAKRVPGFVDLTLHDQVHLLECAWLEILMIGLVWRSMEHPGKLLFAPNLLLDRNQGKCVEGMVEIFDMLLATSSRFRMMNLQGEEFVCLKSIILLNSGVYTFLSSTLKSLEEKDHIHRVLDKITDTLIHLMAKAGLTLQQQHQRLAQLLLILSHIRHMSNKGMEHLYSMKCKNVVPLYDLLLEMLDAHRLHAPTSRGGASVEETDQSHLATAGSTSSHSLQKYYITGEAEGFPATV
Chain of Thyrotropin-releasing hormone receptor (Homo sapiens) (P34981 whole entry, looked up): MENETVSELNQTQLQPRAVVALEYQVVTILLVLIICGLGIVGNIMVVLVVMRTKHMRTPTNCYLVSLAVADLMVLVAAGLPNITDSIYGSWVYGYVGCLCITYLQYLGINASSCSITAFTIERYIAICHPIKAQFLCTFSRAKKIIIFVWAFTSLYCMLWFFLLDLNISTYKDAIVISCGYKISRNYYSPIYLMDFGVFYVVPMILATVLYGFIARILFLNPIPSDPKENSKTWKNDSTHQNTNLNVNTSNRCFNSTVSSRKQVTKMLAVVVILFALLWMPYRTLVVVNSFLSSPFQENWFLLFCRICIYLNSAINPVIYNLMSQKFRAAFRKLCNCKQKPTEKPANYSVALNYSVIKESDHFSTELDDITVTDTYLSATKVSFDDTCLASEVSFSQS
Chain of Progesterone receptor (Homo sapiens) (P06401 whole entry, looked up): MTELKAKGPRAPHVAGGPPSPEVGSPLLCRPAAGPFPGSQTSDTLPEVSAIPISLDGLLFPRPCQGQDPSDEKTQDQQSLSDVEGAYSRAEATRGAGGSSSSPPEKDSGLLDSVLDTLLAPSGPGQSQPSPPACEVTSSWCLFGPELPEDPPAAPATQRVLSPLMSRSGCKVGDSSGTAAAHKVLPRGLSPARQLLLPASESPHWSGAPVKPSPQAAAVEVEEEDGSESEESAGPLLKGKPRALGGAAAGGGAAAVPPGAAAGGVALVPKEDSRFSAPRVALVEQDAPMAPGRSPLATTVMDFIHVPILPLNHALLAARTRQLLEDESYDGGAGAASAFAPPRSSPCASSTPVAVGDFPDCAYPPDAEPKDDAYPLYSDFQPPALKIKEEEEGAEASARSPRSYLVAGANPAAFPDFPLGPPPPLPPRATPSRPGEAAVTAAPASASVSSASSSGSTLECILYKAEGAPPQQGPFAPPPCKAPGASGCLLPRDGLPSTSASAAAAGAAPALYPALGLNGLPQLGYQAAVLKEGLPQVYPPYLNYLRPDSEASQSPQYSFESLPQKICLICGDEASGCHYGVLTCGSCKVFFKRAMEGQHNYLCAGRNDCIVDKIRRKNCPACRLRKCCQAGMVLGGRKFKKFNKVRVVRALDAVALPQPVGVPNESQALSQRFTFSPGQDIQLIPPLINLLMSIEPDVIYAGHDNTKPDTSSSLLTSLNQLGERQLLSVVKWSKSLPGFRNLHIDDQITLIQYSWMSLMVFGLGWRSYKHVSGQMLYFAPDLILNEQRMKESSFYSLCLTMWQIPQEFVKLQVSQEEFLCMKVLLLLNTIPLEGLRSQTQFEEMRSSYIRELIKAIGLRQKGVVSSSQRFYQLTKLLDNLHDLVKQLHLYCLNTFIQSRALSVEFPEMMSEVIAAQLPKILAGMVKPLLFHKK
Chain of Thyrotropin receptor (Homo sapiens) (P16473 whole entry, looked up): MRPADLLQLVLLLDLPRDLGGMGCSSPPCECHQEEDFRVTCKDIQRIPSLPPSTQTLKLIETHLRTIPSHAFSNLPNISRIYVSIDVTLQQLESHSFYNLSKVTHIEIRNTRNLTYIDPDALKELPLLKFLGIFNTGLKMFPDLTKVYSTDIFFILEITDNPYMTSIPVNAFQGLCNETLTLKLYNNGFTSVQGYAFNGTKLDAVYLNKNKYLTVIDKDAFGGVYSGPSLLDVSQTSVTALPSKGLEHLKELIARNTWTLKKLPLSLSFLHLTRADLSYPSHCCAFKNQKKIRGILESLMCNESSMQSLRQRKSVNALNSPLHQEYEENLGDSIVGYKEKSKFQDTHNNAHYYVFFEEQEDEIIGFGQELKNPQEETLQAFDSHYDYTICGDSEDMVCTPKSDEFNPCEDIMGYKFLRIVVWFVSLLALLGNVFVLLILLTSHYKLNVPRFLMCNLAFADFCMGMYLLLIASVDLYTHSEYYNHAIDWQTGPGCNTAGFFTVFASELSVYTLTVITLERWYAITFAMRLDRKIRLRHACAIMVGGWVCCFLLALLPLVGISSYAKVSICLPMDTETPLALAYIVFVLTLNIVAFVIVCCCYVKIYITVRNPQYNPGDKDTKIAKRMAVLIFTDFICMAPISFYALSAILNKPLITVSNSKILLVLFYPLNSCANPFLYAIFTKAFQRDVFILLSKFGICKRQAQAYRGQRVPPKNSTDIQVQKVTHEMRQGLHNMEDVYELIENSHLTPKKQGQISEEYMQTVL
Chain of Estrogen receptor beta (Homo sapiens) (Q92731 whole entry, looked up): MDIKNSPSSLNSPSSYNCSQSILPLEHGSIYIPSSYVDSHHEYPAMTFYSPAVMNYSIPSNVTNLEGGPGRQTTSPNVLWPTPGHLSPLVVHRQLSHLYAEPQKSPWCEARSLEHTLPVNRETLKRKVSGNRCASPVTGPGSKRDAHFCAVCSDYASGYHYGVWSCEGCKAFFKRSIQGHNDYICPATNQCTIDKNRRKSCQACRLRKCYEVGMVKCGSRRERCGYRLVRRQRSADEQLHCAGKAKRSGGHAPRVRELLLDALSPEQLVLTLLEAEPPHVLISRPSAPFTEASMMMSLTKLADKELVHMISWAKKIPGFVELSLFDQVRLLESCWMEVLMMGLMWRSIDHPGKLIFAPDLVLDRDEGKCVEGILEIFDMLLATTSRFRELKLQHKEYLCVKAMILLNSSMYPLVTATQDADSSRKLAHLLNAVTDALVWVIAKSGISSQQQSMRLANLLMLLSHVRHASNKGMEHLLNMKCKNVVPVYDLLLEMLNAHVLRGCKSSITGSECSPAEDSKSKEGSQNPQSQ

Compound	Potency [1]	Potency [2]	Potency [3]	Potency [4]	Potency [5]	Potency [6]	Potency [7]	Potency [8]	Potency [9]	Potency [10]	Potency [11]	Potency [12]	Potency [13]	Potency [14]	outcome [15]	Potency [16]	outcome [17]	Potency [18]	Potency [19]
CCCCOCCOC(C)=O	inactive	inactive	inactive	inactive	inactive	inactive	inactive	inactive	inactive	inactive	inactive	inactive	inactive	inactive	inactive	inactive	–	–	–
CC(C)=CC1C(C(=O)OCN2C(=O)C3=C(CCCC3)C2=O)C1(C)C (stereo not drawn)	inactive	–	–	inactive	inactive	inactive	–	inactive	–	–	inactive	inactive	–	inactive	inactive	inactive	inactive	–	–
Cl	inactive	inactive	–	–	–	inactive	inactive	inactive	inactive	inactive	inactive	inactive	inactive	–	–	inactive	–	inactive	–
N#CCCCCC#N	inactive	inactive	–	inactive	inactive	inactive	inactive	inactive	inactive	inactive	inactive	inactive	inactive	inactive	inactive	inactive	–	–	–
C[N+](C)(C)CC(=O)[O-]	inactive	inactive	inactive	–	–	inactive	inactive	inactive	inactive	inactive	inactive	inactive	inactive	–	–	inactive	–	inactive	–
O=S(=O)(O)C(F)(F)C(F)(F)C(F)(F)C(F)(F)C(F)(F)C(F)(F)C(F)(F)C(F)(F)F	inactive	51.9 µM (active) and 48.6 µM (active)	–	inactive	inactive	inactive	–	–	–	41.2 µM (active) and inactive and 17.2 µM (active)	inactive	inactive	inactive	–	–	inactive	–	–	–
C[N+](C)(C)CC(=O)O	inactive	inactive	inactive	–	–	inactive	–	inactive	inactive	inactive	inactive	inactive	inactive	–	–	inactive	–	inactive	–
CC(C)(c1ccccc1)c1ccc(O)c(C(C)(C)c2ccccc2)c1	–	21.5 µM (active) and 30.6 µM (active)	inactive	inactive	inactive	68 µM (active)	–	–	–	42.9 µM (active) and 27.3 µM (active)	54.4 µM (active) and 43.6 µM (active)	48.5 µM (active) and 43.6 µM (active)	–	inactive	inactive	35.5 µM (active) and 48.6 µM (active)	–	–	–
c1ccc(C2CO2)cc1 (stereo not drawn)	inactive	inactive	–	inactive	inactive	inactive	–	inactive	–	inactive	inactive	inactive	inactive	inactive	inactive	inactive	–	inactive	–
CC1CC(=O)O1 (stereo not drawn)	inactive	inactive	–	inactive	inactive	inactive	inactive	inactive	inactive	inactive	inactive	inactive	inactive	–	–	inactive	–	–	–
CNC(=S)S	inactive	inactive	inactive	inactive	inactive	inactive	–	inactive	inactive	inactive	inactive	inactive	inactive	inactive	inactive	inactive	–	inactive	–
CC(C)(O)C#N	inactive	inactive	–	inactive	inactive	inactive	–	inactive	inactive	inactive	inactive	inactive	inactive	inactive	inactive	inactive	–	–	inactive
O=[N+]([O-])c1ccc(Cl)c([N+](=O)[O-])c1	22 µM (active) and 21.7 µM (active)	27.7 µM (active) and 27.3 µM (active)	inactive	inactive	inactive	31.1 µM (active) and 27.3 µM (active)	–	24.3 µM (active)	31.1 µM (active) and 27.3 µM (active)	27.7 µM (active) and 27.3 µM (active)	55.8 µM (active) and 34.7 µM (active)	24.5 µM (active)	–	inactive	inactive	31.6 µM (active) and 21.7 µM (active)	inactive	–	–
